Measurements taken from PubChem BioAssay (NCI).
This is part of a sample that, as a whole, favours compounds with a hit. Of some 83,000 tested, about 20% had one in any assay.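 Single-dose data. Exposure time 48 hours. Values below 10 considered active.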 Unmarked numbers belong to inactive results. Calls of active or inactive are those of the source.

These molecules were tested on BT-549 breast (assay: NCI-60 one-dose screen, 48 h (100 = growth as untreated, 0 = no growth, -100 = all killed)). Conditions: 10 µM unless noted.
Protocol: Growth inhibition of the BT-549 human tumor cell line is measured as a screen for anti-cancer activity. Cells are grown in 96 well plates and exposed to the test compound for 48 hours. Compounds are tested at a single concentration, which is 10^-5 M for most compounds. The reported endpoint is percent growth (GI% or GIPRCNT), where numbers from 0 - 100% represent growth inhibition, and numbers from -100% - 0 represent cell death. For example, a value of 40 represents 60% growth inhibition. A value of 0 means no net growth occurred over the course of the experiment. A value of -40 indicates 40% of cells at the beginning of the experiment died by the end of the experiment. A value of -100 means all cells are dead at the end of the experiment.
NCI-60 Human Tumor Cell Lines Screen was performed using the standard one-dose NCI protocol, which is described in more detail at https://dtp.cancer.gov/discovery_development/nci-60/default.htm.
Compounds with GIPRCNT values below 10 were considered active. Activity score was based on GIPRCNT using the following formula: […]
Score is 0 for GIPRCNT values of 100 or above, 50 for GIPRCNT values of 0, and 100 for GIPRCNT values of -100.

Structure (SMILES)	growth
O=C1/C(=C/c2ccc(C(F)(F)F)cc2)COc2ccc(O)cc21	72.8%
O=C(CSc1nnc2sc(Nc3cccc(Cl)c3)nn12)c1ccc(F)cc1	97.8%
C=CC(C)(O)CC/C=C(\CO)C(=O)OC1C(C)OC(O[C@](C)(C=C)CC/C=C(\CO)C(=O)O[C@H]2C[C@@]3(C(=O)OC4OC(CO)C(O)C(O)C4OC4OC(C)C(OC5OC(CO)C(O)C5O)C(OC5OC(CO)C(O)C(O)C5O)C4O)C(CC2(C)C)C2=CCC4[C@@]5(C)CC[C@H](OC6OC(COC7OC(C)C(O)C(O)C7OC7OCC(O)C(O)C7O)C(O)C(O)C6NC(C)=O)C(C)(C)C5CC[C@@]4(C)[C@]2(C)C[C@H]3O)C(O)C1O (stereo not given in full)	104%
Cc1nc2sc(C(=O)Nc3cccc(Cl)c3)c(N)c2cc1C(O)c1ccccc1 (stereo not given)	52.6%
Cc1ccc2[nH]c(-c3ccc(S(C)(=O)=O)cc3)c(/C=N/N=C(N)N)c2c1	76.9%
CC12CCC(/C(=C/NNc3ccc([N+](=O)[O-])cc3[N+](=O)[O-])C1=O)C2(C)C (stereo not given)	69.4%
Cc1cccc(NC(=O)CSc2nc3ccc([N+](=O)[O-])cc3[nH]2)c1	100%
CCOC(=O)Nc1nc2ccc(SCC(C)C)cc2s1	47.1%
CCCCCCCCNc1cc2c3c(c1)CCCN3CCC2	20%
Cc1c(Cl)cccc1C(=O)Nc1nc2c(s1)CN(C(=O)Nc1cccc(C(F)(F)F)c1)CC2	33.6%
CC(C)(C)C(=O)/C=C/c1ccc([N+](=O)[O-])cc1	78.5%
O=C(Cn1nnc2ccccc21)N/N=C/c1ccccc1F	101%
CCn1cc(C(=O)N/N=C/c2ccc(Br)cc2)c(=O)c2cc(F)c(N3CCNC(C)C3)c(F)c21 (stereo not given)	91.7%
CCOC(=O)c1c(C)nn(CC(O)c2ccccc2)c1NC(=O)Nc1cccc(F)c1 (stereo not given)	96.4%
COc1ccc2cc(Cn3cc[n+](Cc4ccc5ccccc5c4)c3)ccc2c1	11.8%
COc1ccc(C2=NN(C(=O)c3cc(OC)c(OC)c(OC)c3)C(c3ccc(N(C)C)cc3)C2)cc1 (stereo not given)	28.4%
CC1(C)OC(=O)C(=Cc2cccc(Br)c2)C(=O)O1	108%
O=C1CC2C=CCN2C=C1NC(=O)C1CCCCC1 (stereo not given)	117%
O=C(N/N=C/c1ccc([N+](=O)[O-])cc1)c1ccc2nc(-c3ccc(Cl)cc3)[nH]c2c1	14%
Cc1cc(C(=O)Nc2cc(Nc3ncccc3-c3ncnc4nc[nH]c34)ccc2F)cc(C(F)(F)F)c1	91.3%

Structure (SMILES)	growth
COc1cc(C2C3=C(COC3=O)N(CCO)c3cc4c(cc32)OCCO4)cc(OC)c1OC (stereo not given)	-4.33% (active)
Oc1c(I)cc(-c2nc3ccccc3s2)cc1CN(Cc1ccccn1)Cc1ccccn1	22%
Cc1c2cnccc2c(C)c2c1c1cc(C3OCCCO3)ccc1n2C	-37% (active)
NNC(=S)N/N=C/c1ccccn1	55%
Nc1ncnc2c1c(-c1ccc(Oc3ccccc3)cc1)nn2CC1SSCC1O (stereo not given)	82%
COc1ccc(NC(=O)c2sc3nc(C)c(C(O)c4ccccc4)cc3c2N)cc1 (stereo not given)	65.8%
N#CC(C#N)N=Nc1ccc(Cl)cc1Cl	94.8%
COc1cc(-c2nc(SCCC(C)C)nc(N3CCOCC3)c2C#N)cc(OC)c1OC	79.9%
Cc1cc(N2CCCCC2)nc(N2CCN(CC(=O)Nc3ccc4c(ccn4Cc4ccccc4)c3)CC2)n1	82.7%
COc1cc(C(=O)/C=C/c2ccc(N3CCN(C)CC3)cc2)cc(OC)c1OC	100%
Brc1ccc(-c2cnc3nonc3n2)cc1	115%
O=c1ccc2nc(C(F)(F)F)nn(-c3ccccc3)c-2c1	69.2%
O=C1NC(=O)c2c1c1c3ccccc3[nH]c1c1oc3cc(Br)ccc3c21	81.3%
Cc1cc(N2CCN(C)CC2)nc(NCc2cc(Nc3ccnc4cc(Cl)ccc34)ccc2F)n1	30.4%
COc1cc(C2=NN(C(C)=O)C(c3ccc(N(C)C)cc3)C2)cc(OC)c1OC (stereo not given)	94.4%
CC(C)C[C@@H](C(=O)N[C@H](C(=O)OC1CCCC1)c1ccccc1)[C@H](O)C(=O)NO	69.7%
C#CC#CC#CC#CC#CC#CC#CC#CCC1OCC(COC(=O)O[C@@H](C(=O)O[C@H]2C[C@@]3(O)[C@@H](OC(=O)c4ccccc4)[C@@H]4[C@]5(OC(C)=O)CO[C@@H]5C[C@H](O)[C@@]4(C)C(=O)[C@H](OC(C)=O)C(=C2C)C3(C)C)[C@@H](NC(=O)c2ccccc2)c2ccccc2)O1 (stereo not given in full)	14.5%
C=CC(=O)N1CCN(c2ccc3cccc(NC(=O)c4cnc(C)cn4)c3n2)CC1	34.3%
COC(=O)/C(CCC=C(C)C)=C1\[C@@H](OC(C)=O)C[C@@]2(C)[C@H]1CC(=O)[C@H]1[C@@]3(C)CCC(N4CCCC4)[C@@H](C)[C@@H]3CC[C@@]12C (stereo not given in full)	92.5%
C[C@@H]1CC[C@@]2(OC1)O[C@H]1C[C@H]3[C@@H]4CC=C5C[C@@H](O[C@@H]6O[C@H](CO)[C@@H](O[C@@H]7O[C@@H](CO)[C@H](O)[C@H]7O)[C@H](O)[C@H]6O[C@@H]6O[C@@H](C)[C@H](O)[C@@H](O)[C@H]6O)CC[C@]5(C)[C@H]4CC[C@]3(C)[C@H]1[C@@H]2C	-59.4% (active)
